Bioassay records (PubChem BioAssay)
An excerpt weighted towards active compounds, which were near 2.7% of everything screened.
EWS-Fli block: inhibitors of EWS/Fli oncoprotein transcriptional activity. 350,000 tested, 0.67% active. AID 651661. inhibition, % at 12.6 µM. A673 NR0B1-luciferase reporter, viability-normalised;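 active = mean inhibition of at least 50% after viability correction, with every replicate also passing that limit; inconclusive = mean reaches 50% but only one of two replicates passes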;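 also: firefly luciferase signal divided by Alamar Blue viability fluorescence both relative to DMSO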
GSIS activator: primary screen for activators of insulin secretion dependent on glucose, INS-1E cells, GLuc reporter luminescence; INS-1E GLuc reporter insulin secretion, 2-3 h; activation, % at 16.6 µM; 370,000 tested, 0.61% active; AID 743287;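 active = lowest replicate activation of at least 40%, so every replicate reaches that level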;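 also: 0% = median of neutral control wells and 100% = median of IBMX positive control wells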
F508del corr: CFTR F508del correction in bronchial cells; activity (quench increase), % at 7.58 µM; CFBE cells, YFP halide quenching; stimulated with forskolin plus potentiator P3; % fluorescence drop versus neutral controls; AID 720511; 350,000 tested, 0.36% active;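 active = mean added fluorescence quench of at least 8% versus neutral control, with both replicates also reaching 8%; inconclusive = only one of the mean or replicate conditions met; inactive = mean below 8% and not both replicates reaching 8%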;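 also: cells transiently co-express mutant CFTR-F508del with the halide-sensitive YFP; corrector assay measuring rescue of mutant channel to the surface after 24 h compound exposure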
Env fusion inh: inhibitors of HIV Env-mediated cell fusion; inhibition, % at 12.3 µM; HeLa-JRFL Env/CEM21 cell fusion, luciferase; 360,000 tested, 1.1% active;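 active = mean replicate inhibition score of at least 50 and every replicate individually at or above 50; inconclusive = only one of the two criteria met; inactive = mean below 50 and not all replicates reaching 50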;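 also: 0% = plate neutral controls and 100% = maraviroc near 300 nM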
PAX8 reporter: PAX8 transcriptional activity inhibition; 360,000 tested, 1.2% active; inhibition, % at 12.6 µM; AID 652154; RMG-I TPO-luciferase reporter, SteadyGlo, 24 h;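 active = mean replicate inhibition at least 60% with every replicate also reaching 60%; inconclusive = only one of the two criteria is met; inactive = mean below 60% and not all replicates reaching 60%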;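 also: luciferase light reporting Pax8 driven TPO promoter activity; plate controls were median of neutral control wells for no effect and mitoxantrone controls for full effect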
PGC1a acetyl inh: lowers PGC1a acetylation signal in U2OS cells; AlphaScreen anti-acetyl-lysine; with virally co-expressed GCN5 acetyltransferase; 350,000 tested, 0.17% active; AID 651687; inhibition, % at 15.6 µM;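 active = every replicate shows inhibition of at least 40%; inconclusive = mean inhibition at least 40% but some replicate below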;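 also: 0% = neutral control wells and 100% = positive control wells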
* marks the source's active call; other numbers are inactive results; ? = inconclusive; nt = no result shown; [ ] = another dose, or the depositor's remark.

SMILES | EWS-Fli block | GSIS activator | F508del corr | Env fusion inh | PAX8 reporter | PGC1a acetyl inh
O=C(Nc1ccc(F)cc1)N[C@H]1CC[C@@H](CCNS(=O)(=O)c2cccc(Cl)c2)O[C@H]1CO | 13.6 | -8.0 | 1.4 | 6.6[16.7 µM] | 16.1 | -0.9
C[C@H]1CN([C@@H](C)CO)C(=O)c2cc(-c3cncnc3)cnc2O[C@H]1CN(C)C(=O)Cc1ccccn1 | 0.6 | 19.7 | 0.3 | -5.4[16.7 µM] | nt | 4.8
Cc1ccc(S(=O)(=O)Nc2ccc3c(c2)CC(=O)N([C@@H](C)CO)C[C@H](C)[C@@H](CN(C)Cc2ccc(Oc4ccccc4)cc2)O3)cc1 | 6.9 | 6.7 | -4.2 | 6.3[16.7 µM] | 79.6* | 9.1
CCCCCCCCCCOC(=O)Cn1c(COc2ccc(Cl)cc2)[n+](C)c2ccccc21 | 34.8 | 206.6* | -1.6 | 23.9 | 2.9 | nt
C[C@@H]1CN([C@@H](C)CO)C(=O)Cc2cc(NC(=O)Nc3ccc(C(F)(F)F)cc3)ccc2O[C@@H]1CN(C)C(=O)NC1CCCCC1 | 58.5* | -10.9 | 5.2 | 8.6[16.7 µM] | 24.7 | -6.7
Cc1cccc(-c2ccc([C@H]3[C@H](CO)N4C(=O)CN(C(=O)c5cnccn5)C[C@@H]34)cc2)c1 | nt | -2.6 | nt | nt | nt | nt
CCc1cccc(NC(=O)C2CC2c2ccccc2)c1 (stereo not given) | -12.6 | -2.9 | -4.2 | 0.4 | -28.0 | -1.4
Cc1nnc(N/N=C/c2ccccc2O)n1N | 1.9 | -44.7 | -3.8 | 2.8 | 49.7 | nt
C[C@@H]1CN([C@H](C)CO)C(=O)c2cc(NC(=O)Nc3ccc(C(F)(F)F)cc3)ccc2O[C@@H](C)CCCCO[C@H]1CN(C)S(=O)(=O)c1ccc(F)cc1 | -6.1 | 33.6 | 3.8 | 46.1[16.7 µM] | 78.0* | -19.4
CC[C@@H]1CC2=C(C(=O)OC(C)(C)O2)[C@H](c2ccc(F)cc2)O1 | 4.7 | 45.1* | 1.0 | 7.3 | -25.9 | -4.6
Cc1ccc(CCc2nnc(SCC(=O)Nc3cccc(Cl)c3)n2-c2ccccc2)o1 | 13.7 | nt | 1.3 | nt | 91.0* | nt
CC(C)c1ccc(/C=C/C(=O)N2CCc3ccccc3C2)cc1 | 3.2 | -2.0 | -0.5 | nt | 67.1* | 9.9
O=C(Oc1ccc(-c2nccc(-c3ccccn3)n2)cc1)c1cccc(C(F)(F)F)c1 | nt | nt | nt | nt | nt | -4.8
COc1cc(/C=N/O)ccc1OCc1ccc(C(=O)O)cc1 | nt | nt | nt | 113.5* | 94.3* | -5.8
C[C@@H]1CN([C@H](C)CO)C(=O)c2cc(C#Cc3ccccc3F)cnc2O[C@@H]1CN(C)C(=O)c1ccc2c(c1)OCO2 | -16.1 | -42.4 | -0.4 | 27.5[16.7 µM] | nt | 4.1
CCC(CC)COC(=O)C1=C(C)NC(=O)NC1c1cccc([N+](=O)[O-])c1 (stereo not given) | 13.1 | -9.8 | 1.1 | 61.9* | 4.4 | 4.1
CCn1c(SCC(=O)Nc2cc(C)on2)nc2c([nH]c3ccccc32)c1=O | 5.2 | 8.8 | 0.3 | nt | nt | 0.2
C[C@@H]1CCCCO[C@H](CN(C)C(=O)c2ccccc2)[C@@H](C)CN([C@@H](C)CO)C(=O)c2cc(NC(=O)Nc3ccccc3)ccc2O1 | 4.9 | -7.1 | 0.1 | 5.9[16.7 µM] | 4.7 | -0.3
C[C@@H]1CN([C@@H](C)CO)C(=O)c2cc(NC(=O)Nc3ccc4c(c3)OCO4)ccc2O[C@H]1CN(C)S(=O)(=O)c1ccc(Cl)cc1 | -5.5 | 23.0 | 3.8 | -1.7[16.7 µM] | nt | 5.5
CCCN(C[C@H]1N[C@H](CO)[C@@H]1c1ccc(-c2cccnc2)cc1)C(C)=O | 4.2 | 7.1 | -0.8 | nt | -9.5 | -3.6
COCc1cn(CC[C@@H]2CC[C@H](NC(=O)Nc3ccc(OC)cc3)[C@@H](CO)O2)nn1 | 1.6 | 6.5 | 0.2 | -13.3[16.7 µM] | -21.7 | 2.0
CC1(C)CCN2CCC(C)(C)c3c(O)ccc1c32 | 32.7 | -56.4 | 37.9* | 45.2 | 83.9* | nt
CCOC(=O)c1c2n(c3ccc(OC(C)=O)cc13)CCC2 | -8.1 | 47.6* | 1.8 | -28.1 | -2.3 | -1.6
O=C(C1CC1)N1CCCCN2[C@H](CO)[C@@H](c3ccc(C#CC4CC4)cc3)[C@H]2C1 | -2.9 | nt | -2.7 | nt | -33.4 | 0.8
CC(C)(C)n1nnnc1C(c1cccnc1)N(Cc1ccccc1)Cc1cccs1 (stereo not given) | nt | nt | nt | 56.6* | 30.1 | -30.8
SMILES | EWS-Fli block | GSIS activator | F508del corr | Env fusion inh | PAX8 reporter | PGC1a acetyl inh
C[C@@H]1CN([C@@H](C)CO)C(=O)c2cccc(NS(=O)(=O)c3ccc(F)cc3)c2O[C@@H]1CN(C)S(C)(=O)=O | 1.6 | 12.0 | 1.2 | -12.8[16.7 µM] | nt | -5.2
CO[C@@H]1CN(C)C(=O)c2ccc(NC(=O)NC(C)C)cc2OC[C@H](C)N(Cc2ccccc2)C[C@@H]1C | 5.3 | -18.0 | 2.0 | nt | nt | -3.6
COc1ccc(C)cc1NC(=O)CCNS(=O)(=O)c1ccc2c(c1)CC(C)N2C(C)=O (stereo not given) | 4.1 | -1.1 | -0.6 | 79.0* | 2.9 | -9.1
O=C(CSc1nc2ccccc2n1S(=O)(=O)c1cccc([N+](=O)[O-])c1)NCCc1ccccc1 | -4.5 | 9.3 | nt | 73.1* | 1.5 | nt
C[C@@H]1CN([C@H](C)CO)C(=O)c2cc(NS(=O)(=O)c3ccc(F)cc3)ccc2O[C@@H](C)CCCCO[C@H]1CN(C)C(=O)Nc1ccc(F)cc1 | -4.2 | -28.9 | -0.4 | -129.3[16.7 µM] | 21.1 | 31.4
COc1ccc(-c2cc(=O)c3c(O)cc(O)cc3o2)cc1 | -82.6 | nt | 9.8* | -123.2 | -420.4 | -25.5
CO[C@H]1CN(C)C(=O)c2cc(NC(=O)c3nc4ccccc4s3)ccc2OC[C@@H](C)NC[C@@H]1C | 53.7* | 10.0 | 0.1 | nt | -21.6 | 1.9
C[C@H](CO)N1C[C@H](C)[C@@H](CN(C)S(=O)(=O)c2ccccc2)Oc2cc(-c3cccc(F)c3)ccc2S1(=O)=O | 13.8 | -8.5 | 0.3 | 17.9[16.7 µM] | nt | -18.5
CCN(CCO)c1ccc(N=Nc2cc(C)[nH]n2)cc1 | 63.6* | -12.0 | -0.9 | 39.5 | 86.6* | nt
Cc1cccc(-c2ccc([C@H]3[C@H](CO)N4C(=O)CN(C(=O)Cc5ccccn5)C[C@@H]34)cc2)c1 | 1.6 | 7.6 | -1.2 | nt | -23.8 | 5.0
